“And” between values parts separate entries of the source, which are not always exact repeats. Identical values can stand only once. Records with an inconclusive call do not appear. More than one record can exist for a structure, and the calls need not agree. The source made the active and inactive calls. Unless noted, the call rests on the fitted dose curve; in most records, active means well fitted curve in the direction sought with a large enough effect in the repeat runs; inconclusive means weak or mixed curves; inactive means no such curve, though single readings can be large; an effect the other way counts as inactive or inconclusive.
How the values were obtained:
[1] = qHTS assay to identify small molecule antagonists of the estrogen related receptor (ERR) signaling pathway from Tox21 library - cell viability counter screen (AID 1224834); further: nearly all actives have a fitted effect of over 30% in size
Method in brief: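 ERR reporter cells, 2,000 per well, rested 6 h, then exposed to compound in DMSO for 17.5 hours at 37 C. Viability read as fluorescence after 30 min with CellTiter-Fluor.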

[2] = target: Luciferin 4-monooxygenase (Photinus pyralis) (UniProt P08659); test: qHTS assay to identify small molecule inhibitors of firefly luciferase (AID 1224835); further: nearly all actives have a fitted effect of over 25% in size
Method in brief: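 Inhibition of purified Photinus luciferase is measured by luminescence. Substrate levels (D-luciferin, ATP) sit at their KM values. Each compound is tested in a concentration series.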

[3] = qHTS assay to identify small molecule agonists of the constitutive androstane receptor (CAR) signaling pathway - cell viability counter screen (AID 1224836); further: nearly all actives have a fitted effect of over 45% in size
Method in brief: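 Double-stable HepG2 hepatoma cells (hCAR plus CYP2B6-2.2kb) are treated for 23 h at 37 C with test compounds in 15-point concentration series. PK11195 at 0.75 uM final is co-added. Cell viability is quantified by CellTiter-Fluor.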

[4] = qHTS assay to identify small molecule antagonists of the constitutive androstane receptor (CAR) signaling pathway - cell viability counter screen (AID 1224837); further: nearly all actives have a fitted effect of over 45% in size
Method in brief: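 HepG2 cells stably carrying hCAR and CYP2B6-2.2kb reporter, stimulated with 50 nM CITCO and compounds at 15 concentrations for 23 h at 37 C. Viability measured by CellTiter-Fluor fluorescence.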

[5] = target: Nuclear receptor subfamily 1 group I member 3 (Homo sapiens) (UniProt Q14994); test: qHTS assay to identify small molecule agonists of the constitutive androstane receptor (CAR) signaling pathway (AID 1224839); further: nearly all actives have a fitted effect of over 15% in size
Method in brief: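 Readout: firefly luciferase luminescence via ONE-Glo. System: HepG2 double-stable for hCAR and CYP2B6-2.2kb. Conditions: 15-point compound titration, PK11195 at 0.75 uM final, 24 h incubation.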

[6] = qHTS assay to identify small molecule antagonists of the estrogen related receptor signaling pathway with the pleiotropic PPARgamma coactivator (PGC) from Tox21 10K library - cell viability counter screen (AID 1224840; active means well fitted cell-killing curve with a large enough effect in the repeat runs, not every such curve was filed as active; further: nearly all actives have a fitted effect of over 40% in size)
Method in brief: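 PGC/ERR cells (2,000/well) plated 6 h, then compound-treated for 17.5 h at 37 C. Viability measured by CellTiter-Fluor fluorescence after 30 min at 37 C, multiplexed with the pathway assay.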

[7] = target: Nuclear receptor subfamily 1 group I member 3 (Homo sapiens) (UniProt Q14994); test: qHTS assay to identify small molecule antagonists of the constitutive androstane receptor (CAR) signaling pathway (AID 1224838); further: nearly all actives have a fitted effect of over 40% in size
Method in brief: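 HepG2 cells stably carrying hCAR and a CYP2B6-2.2kb luciferase reporter, seeded 4 hrs before compound (15 concentrations). Stimulated with 50 nM CITCO for 24 hr at 37 C. ONE-Glo luminescence read after 30 min at room temperature.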

[8] = qHTS assay to identify small molecule antagonists of the estrogen related receptor signaling pathway with the pleiotropic PPARgamma coactivator (PGC) from Tox21 10K library (AID 1224841; call rule not given here; further: actives are mostly falling curves and most rising ones were filed inactive; nearly all actives have a fitted effect of over 50% in size)
Method in brief: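 PGC/ERR cell line, 2,000 cells/well, pre-incubated 6 hours at 37 C, then exposed to compounds for 18 hours at 37 C; luciferase read with One-Glo luminescence after 30 min at room temperature.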

[9] = qHTS assay to identify small molecule agonists of the estrogen related receptor signaling pathway with the pleiotropic PPARgamma coactivator (PGC) from Tox21 10K library (AID 1224842); further: nearly all actives have a fitted effect of over 15% in size
Method in brief: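 Luminescence from One-Glo (30 min, room temperature) measured after PGC/ERR cells had 18 h at 37 C with pinned compound (23 nL in DMSO). Cells had been seeded at 2,000 per well and pre-incubated 6 h.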

Measured: Potency
Potency means the concentration at half of the fitted maximal effect.

Sequence of Luciferin 4-monooxygenase (Photinus pyralis) (P08659 whole entry, looked up): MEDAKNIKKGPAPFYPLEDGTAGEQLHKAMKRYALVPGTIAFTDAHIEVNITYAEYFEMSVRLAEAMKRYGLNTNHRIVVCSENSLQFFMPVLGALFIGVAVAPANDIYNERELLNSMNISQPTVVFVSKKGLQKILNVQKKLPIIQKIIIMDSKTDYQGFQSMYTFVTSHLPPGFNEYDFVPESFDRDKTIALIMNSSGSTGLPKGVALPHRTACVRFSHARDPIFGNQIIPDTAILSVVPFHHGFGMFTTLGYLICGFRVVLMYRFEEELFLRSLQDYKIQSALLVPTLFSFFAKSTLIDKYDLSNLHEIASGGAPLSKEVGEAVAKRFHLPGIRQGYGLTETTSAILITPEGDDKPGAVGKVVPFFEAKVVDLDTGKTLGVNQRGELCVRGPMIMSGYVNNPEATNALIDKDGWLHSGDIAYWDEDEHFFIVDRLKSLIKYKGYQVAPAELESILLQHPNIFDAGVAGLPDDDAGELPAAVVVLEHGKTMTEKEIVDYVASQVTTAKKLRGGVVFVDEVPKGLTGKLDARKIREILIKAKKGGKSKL
Sequence of Nuclear receptor subfamily 1 group I member 3 (Homo sapiens) (Q14994 whole entry, looked up): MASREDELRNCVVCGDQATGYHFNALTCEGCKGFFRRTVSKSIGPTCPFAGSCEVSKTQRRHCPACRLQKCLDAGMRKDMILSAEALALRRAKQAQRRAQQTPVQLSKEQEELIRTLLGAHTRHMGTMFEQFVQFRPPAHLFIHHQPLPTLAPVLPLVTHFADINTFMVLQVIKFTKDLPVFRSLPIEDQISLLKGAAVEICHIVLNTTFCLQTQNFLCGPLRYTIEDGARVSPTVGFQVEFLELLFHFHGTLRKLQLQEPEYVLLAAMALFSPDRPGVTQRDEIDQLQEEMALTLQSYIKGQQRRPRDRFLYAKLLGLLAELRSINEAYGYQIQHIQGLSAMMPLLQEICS

CCOc1cc(C=O)ccc1O
not listed: [7] | [8] | [9]
inactive: all other assays above

Nc1ccc(Cl)cc1N
active: [2] 13.1 µM and 7.1 µM | [3] 4.33 µM | [4] 6.86 µM | [7] 0.217 µM | [9] 8.98 µM and 386 nM
inactive: [1] | [6] | [8]

Nc1cccnc1
inactive: [1] | [2] | [3] | [4] | [6]

Oc1cc(Cl)c(Cl)cc1Cl
inactive: [1] | [2] | [3] | [4] | [6]

Nc1ccc(-c2ccccc2)cc1
inactive: [3] | [4] | [6]
active: [2] 57.9 µM and 63.3 µM
8.87 µM (active) and inactive: [1]

O=Cc1ccco1
not listed: [5] | [7]
inactive: all other assays above

CCOP(=S)(OCC)O/N=C(\C#N)c1ccccc1
not listed: [5] | [7]
inactive: all other assays above

CCOc1cc(Oc2ccc(C(F)(F)F)cc2Cl)ccc1[N+](=O)[O-]
55.1 µM (active) and inactive: [8]
not listed: [4] | [5]
inactive: all other assays above

Nc1ccc(Cl)c(Cl)c1
not listed: [4] | [5]
inactive: all other assays above

CC(C)C(=O)OCC(C)(C)C(OC(=O)C(C)C)C(C)C (stereo unspecified)
not listed: [4] | [5]
inactive: all other assays above

O=S(=O)(Oc1ccc(Cl)cc1)c1ccc(Cl)cc1
not listed: [4] | [5]
inactive: all other assays above

O=P(O)(O)CCCl
inactive: [1] | [2] | [3] | [4] | [6]

CC1(C)C(C=C(Cl)Cl)C1C(=O)OC(C#N)c1cccc(Oc2ccccc2)c1 (stereo unspecified)
inactive: [1] | [2] | [3] | [4] | [6]

Oc1cc(Cl)ccc1Cl
inactive: [1] | [2] | [3] | [4] | [6]

Brc1ccc(Oc2cc(Br)c(Br)cc2Br)c(Br)c1
not listed: [5] | [7]
inactive: all other assays above

Cc1cccc(N)c1N
inactive and 15.4 µM (active): [9]
active: [2] 30.6 µM
not listed: [5] | [7]
inactive: all other assays above

CCCCNC(=O)n1c(NC(=O)OC)nc2ccccc21
inactive: [1] | [3] | [6]
active: [2] 63 µM | [5] 54.2 µM

CCCCCCCCCCCOC(=O)c1ccccc1C(=O)OCCCCCCCCCCC
inactive: [1] | [2] | [3] | [4] | [6]

CCN(CC)N=O
not listed: [5] | [7]
inactive: all other assays above

CNC(=O)Oc1cccc2c1OC(C)(C)O2
inactive: [1] | [2] | [3] | [4] | [6]

Cc1ccc(OP(=O)(Oc2ccc(C)cc2)Oc2ccc(C)cc2)cc1
not listed: [5] | [7]
inactive: all other assays above

c1ccc(N=Nc2ccccc2)cc1
active: [2] 18.2 µM and 22.4 µM
not listed: [4]
inactive: all other assays above

c1ccc(-c2cccc(-c3ccccc3)c2)cc1
active: [2] 9.03 µM and 7.96 µM
inactive: [1] | [3] | [4] | [6]

C=CCc1ccc2c(c1)OCO2
inactive: [1] | [2] | [3] | [4] | [6]

Cc1cc(C)cc(C)c1
inactive: [1] | [2] | [3] | [4] | [6]

O=C(O)C(F)(F)C(F)(F)C(F)(F)C(F)(F)C(F)(F)C(F)(F)C(F)(F)F
inactive: [1] | [2] | [3] | [4] | [6]

Nn1cnnc1
inactive: [1] | [2] | [3] | [7] | [6]

CCN(N=O)C(N)=O
inactive: [1] | [2] | [3] | [4] | [6]

OCC(O)CO
not listed: [5] | [7]
inactive: all other assays above

Nc1c(Cl)cc([N+](=O)[O-])cc1Cl
active: [8] 48.9 µM and 27.3 µM
not listed: [4] | [5]
inactive: all other assays above

CCC(C)c1ccc(O)cc1 (stereo unspecified)
active: [2] 71.6 µM
not listed: [5] | [7]
inactive: all other assays above

Oc1ccc(-c2ccccc2)cc1
active: [2] 39.4 µM and 39.9 µM | [5] 53.8 µM and 54.5 µM
not listed: [4]
inactive: all other assays above

C#C[C@]1(O)CC[C@H]2[C@@H]3CCC4=CC(=O)CC[C@]4(C)[C@H]3CC[C@@]21C
inactive: [1] | [2] | [3] | [4] | [6]

CCC(C)(C)c1ccc(O)cc1
active: [2] 40.4 µM and 63.3 µM
not listed: [5] | [7]
inactive: all other assays above

O=[N+]([O-])c1ccc(O)c([N+](=O)[O-])c1
active: [1] 27.4 µM and 27.3 µM | [3] 30.8 µM | [6] 30.8 µM and 27.3 µM | [8] 30.8 µM and 21.7 µM
inactive: [2] | [7] | [9]

CCN(CC)C(=O)SCc1ccc(Cl)cc1
active: [2] 35.6 µM
not listed: [5] | [7]
inactive: all other assays above

CC(C)(c1cc(Cl)c(O)c(Cl)c1)c1cc(Cl)c(O)c(Cl)c1
not listed: [5] | [7]
inactive: all other assays above

CCC(CC)Nc1c([N+](=O)[O-])cc(C)c(C)c1[N+](=O)[O-]
not listed: [4] | [5]
inactive: all other assays above

Cc1ccccc1[N+](=O)[O-]
inactive: [1] | [2] | [3] | [7] | [6]

CCCCN(CCCC)N=O
inactive: [1] | [2] | [3] | [4] | [6]
